The supplement of paper PMC12632987
Over roughly 4,500 sequences, “median log2 fold change of GCK-ALFA target abundance (FLAG IP / Myc IP barcode read proportion)” has its median near 0.078; the lowest 2% begin near -0.6. Many of the other results were omitted from the sample, so the lowest values are more common in it than they were.

B1: GBRAP_125_3139 (protein)
chain: MKAELLALAEALARALGYSEEEIAELRRLGEAHDPAQTIIAILLAEGFEELAELAREVLPKLTPEEIAELRALAESLRDKSREELRAALLAKLKELKAKQ
B2: GBRAP_128_3300 (protein)
chain: MDPALRAEVEALVETIRTGDPAARRAAAEALAALMGSVNDEDAEAIADIIEAAIPELSAEALEILADVLDAARPQLTPEKAALAADVASAALLAAEELAE
B3: GBRAP_52_6059 (protein)
chain: MEERIEELARRIAEAIAAGDLERALELLRRAIKELSVEEIRRMLELAAERVAKLGEEAHERFVELLEEAEELMKEAGISEEEAELIVGDAEAALARAVAA
B4: GBRAP_52_6154 (protein)
chain: MEERAREYAERFVAAVKAGDEEEARAIMEEIAATLDDEEIALFLEHVAELVAGLSPEDRERVVEAVLEFEDIAEAAGHDPELLSYHTARVAGAAYAALQA
B5: GBRAP_52_6153 (protein)
chain: ARERAREYAEAFVAAVKAGDEERARAIMEEIAATLNDEEIELFLEEVARLVEGLTPEERERVVEAVLEFEDIAVAAGHDEELLSYHTARVAGAAYDALQK
B6: GBRAP_52_6151 (protein)
chain: AAARAAAYAREFVAAVRAGDEEKARAIMKEIAATLDDEEIALFLREVARLVAGLSPEDRERVVEAVLEFEDIAVAAGHDEDILSYETARVAGAAYEALQR
B7: GBRAP_64_6479 (protein)
chain: NEEIEELLEELLEAARRLLALFERENPELAPEAQEIVDLLEEAKTASLEERLDLVLEVTDRLHALLRDPRVTPEQRDALLEALDLAMALAALLAEEVEKE
B8: GBRAP_80_6848 (protein)
chain: AEERLAAALAALEALLPEVAEEARELVALARELGVPDEEIAAFLEALNELAKLDPELAAELIREALEDMKELKEEGDSENALAVVRGYTGDALMAAEELE
B9: GBRAP_80_6846 (protein)
chain: AAARLAAELAALKALLPEVAEDAKEAVALARELGVPDADIADYLAALNELAKLDPELAAALLKELLADLREEKAEGDSENALAVVRGYTGEALMEAEELE
B10: GBRAP_80_6856 (protein)
chain: AAAALAAALAALKALLPEVAEDAKEIVEIARELGVPDADIADLMEALAELAKVDPELAAELIKELLEELKEEKERGDAERALAVVRGYAGEALMLAEELE
B11: GBRAP_166_4906 (protein)
chain: MKEEKIEELIERAEELIEELKEADEEEALELLIEIGEVLRELKELGASEEEILELVRRTLEAVKERGLSVRVAAGIIAEVADFDEEMREKLDEIAREVEA
B12: GBRAP_78_6635 (protein)
chain: EVEELIDKALEKVSEAAKAALKLPLDLRAEVLDELSDAAVELVEAEEGEDKEEELEEALEELEEALEIVEENDSPLTEEIKKLLEEAIELVKKAIEELKE
B13: GBRAP_52_6046 (protein)
chain: MEEEARKLAKELLELVLEGKEEEARKLAREIAETKNEEEILKIAEELAKLVLEGDKETAEAGIKAAEIMAEELEKAGRDEGLADLILATVYGAAYKRLQK
B14: GBRAP_160_4784 (protein)
chain: MERVEKVAKRFREAAKRALELSKGETAENRANIVDVELGSAILELEEEGLLNDEEEEVAAEVRDELVAEILANPNLTDEELKALLEKAVEELRKRLEELE
B15: GBRAP_160_4344 (protein)
chain: SEEKEKLLKFVDEEFEEAIELIKGESIEQRKVIISGTFGEILMELSESPIISDELEDEVREIEDELLEYLDKNPDLSEEEIKELIKEAREKVKEAIEKHT
B16: GBRAP_35_5576 (protein)
chain: EDKEMLLETVEDLAEATIEAIKEGDVDLAIALLKAFLRTAKLAVEELENDLEALEKIAELLKKVIEEIKKHLADNPEMQKLLKELEKLLKEVKEKAEKVK
B17: GBRAP_35_5577 (protein)
chain: EDEEMLLETVEDLAEATIEAIKEGNLDLAIALLKAFLRTAKIAIEDLKNNKEALEKIAELLEKVIEEIKKYLSDNPEVQELKKELEELLKEAKEKLKKVK
B18: GBRAP_52_5857 (protein)
chain: SSARMRALAEELLALRLAGKEEELEARVKELVATLSEEEILALLEELAALAKEADKEGAEAILDVAELLADEAEEAGFDEDELSYALAEVAAAAYKQLQK
B19: GBRAP_128_3469 (protein)
chain: MTEEAVERTRKILEEMKKASPEEARELFKELFEWLLTLPLEVVEAVVEEIEKHLPELSAEKLEILAEVADEAMPKATPEKAALLADLRSSALLEAEKLEE
B20: GBRAP_35_5506 (protein)
chain: DSMSTIADMLVATIDDTVLAIPDLDVETAVQISRQLIRSAREVAEDLKDDPEGLKRLRDSMERLRDALVKHYGDNPLAQEAIKEIDELIKELEERIKEAE
B21: GBRAP_128_3267 (protein)
chain: MNPEVVAYAEAFVEKLKAAGPEEAKKLADELMEKLKTMSLEEVEQFVEVLEKKLKELSVEKLEILADAARKHRDEFSPEKANLVAGLEVEALNEAVEKEE
B22: GBRAP_160_3969 (protein)
chain: SEEVEKLLKEIDEIFEEAKEMIVGESFENRLTIVRVAVGEVLLLLSENPLVSDEAEDKVDEIGDELIATIEANPDLTEEEIKELIDKAEEEIKKIIKEDA
B23: GBRAP_125_3096 (protein)
chain: HMEEILEALKLLAKALGFSEEEAEELARLAANSSVKQTLYALFAAEGYEELADLVEKLTEEQAKEVLLELAKWLKENPNASKEEVVKKAKELAKKALAKA
B24: GBRAP_160_4666 (protein)
chain: MEELEKLMKELEEIAKEAVEMTKGQSHEERVAIIRVMKGEIILELEESKIATDEVVDYADELGDELIAYVAANPDLTEEELQELLDKMLKEIEEKLKEEL
B25: GBRAP_128_3471 (protein)
chain: AVEEARKRTEEIMEKMKEANDEEFKKLAEELAEWLLTLPVEEVEAAVEVIKEHLPELSAEKLEILADVLDKAMPKATPEKAALFADVRSEALLLAEEKEE
B26: GBRAP_166_4959 (protein)
chain: SLEEVRARLEAALAAFEAEGASLSLEERRDRLVEIAELLGEAARAGLPREELLEAAVRLLLLARAAGLSPAFVEAALVNIAGLPVELVDEALARAEALAA
B27: GBRAP_26_5483 (protein)
chain: REREILDELEAKVKAILADEPAEVRAAVVAEAIDALIEFAEVVEANINDEEKIEKAKKEALEEMRKFLEDLGIPEDKREKVVKALAEALEKVEKAIKEEA
B28: GBRAP_160_4794 (protein)
chain: SERIEKVAEIFREEAERALEMARGETVEERVAIFDVELGSAIMEAIEEGLLNDEEEDIAIEVRDELVEEVRRNPELTEEELRELARRKIEELRERLEELE
B29: GBRAP_9_7151 (protein)
chain: MEELFKKVKEILEDAFEEVKEVVPEEVKPIVDEKREEVLKRLEELAKDPNVTKEELKEEAKELVDEFEEAIKEKVDEETAKMVEAIALTAKLEIEEVAEE
B30: GBRAP_160_4217 (protein)
chain: MELVEKLVEIVREEFEEALELIEGESEEERRVILDVAVGNVILEAMEIPGVTDEMEEVVEEKSRELAEELLEARDKSEEERRKLIEERVEELREELEKLE
B31: GBRAP_160_4215 (protein)
chain: DEIVEKLVEIAREEFEEALELIEGESEEERRVILDVAVGNVILEASEIPGVTDEMEETVDRMSEELARELLEAAGESEEERRALIEERTEELRKELKKLA
B32: GBRAP_160_4218 (protein)
chain: MELVKKLVEIVREEFEEALELIEGESPEERRVILDVAVGNVILESMEIEGVTDEMEETVEEMSEELAEELLEAADESPEERRELIEERVEELEKELKKLE
B33: GBRAP_160_4516 (protein)
chain: SPKLERIEKLVEEARERIIEVIDEGDVEAAITVAAVEFGEVIMEIAEDESMSDEAEDAAAEIRDKLVEELKKAKDASKEEKKKIVEEKSKELIEKLKKLS

target: GABARAP, O95166; experiment: median log2 fold change of GCK-ALFA target abundance (FLAG IP / Myc IP barcode read proportion) (log2 ratio); each designed protein is fused to an ALFA-tag nanobody in HEK293 cells to bring the named protein to FLAG-tagged glucokinase (GCK); Myc marks an untargeted standard; higher = target protein stabilised (more abundant); settings: target protein: 3xFLAG-MCP-GCK-ALFA reporter; HEK293 landing pad (RPLP)
Sequence (O95166 whole entry, the tested form may be a part): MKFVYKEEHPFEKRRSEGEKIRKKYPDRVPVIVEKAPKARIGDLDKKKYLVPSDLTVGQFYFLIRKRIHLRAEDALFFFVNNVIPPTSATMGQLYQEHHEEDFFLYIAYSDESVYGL
Summary of the method: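 An ALFA-nanobody-fused binder library was recombined into HEK293 landing-pad cells and induced with 2 μg mL^−1 doxycycline. Cells were transfected with a plasmid expressing a FLAG-tagged target and a Myc-tagged standard. After 48 h, lysates underwent anti-FLAG and anti-Myc immunoprecipitation, and circular RNA barcodes were reverse transcribed, amplified and sequenced. Target abundance is the per-binder median log2 ratio of FLAG to Myc barcode read proportions. Barcodes needed ≥10^−7 proportion in both replicates, binders ≥3 barcodes per replicate, and a 10^−6 pseudocount was added; the two replicates were pooled.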

Binder	median log2 fold change
B1	0.207
B2	-0.00271
B3	0.0176
B4	0.0811
B5	-0.742
B6	0.0301
B7	-0.254
B8	-0.203
B9	-0.698
B10	-0.242
B11	-0.128
B12	-1.21
B13	-0.00871
B14	0.242
B15	-0.232
B16	-1.27
B17	0.248

Binder	median log2 fold change
B18	-0.305
B19	0.314
B20	-0.631
B21	0.119
B22	-0.61
B23	0.229
B24	-1.11
B25	0.298
B26	0.117
B27	0.341
B28	0.169
B29	0.225
B30	-0.6
B31	-0.331
B32	-0.299
B33	0.404
